# EWS-Fli inh = EWS/Fli-driven NR0B1 reporter inhibitors, primary screen, A673 cells, NR0B1 luciferase, luminescence, MLPCN library; inhibition, % at 12.6 µM; viability-normalised; hit rate 0.67% among 350,000;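 active = mean inhibition of at least 50% after viability correction, with every replicate also passing that limit; inconclusive = mean reaches 50% but only one of two replicates passes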;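 also: firefly luciferase signal divided by Alamar Blue viability fluorescence both relative to DMSO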
# PAX8 inh HTS = inhibitors of PAX8-driven TPO luciferase reporter, primary screen, RMG-I cells, single concentration. SteadyGlo, 24 h. inhibition, % at 12.6 µM. hit rate 1.2% among 360,000;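 active = mean replicate inhibition at least 60% with every replicate also reaching 60%; inconclusive = only one of the two criteria is met; inactive = mean below 60% and not all replicates reaching 60%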;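 also: luciferase light reporting Pax8 driven TPO promoter activity; plate controls were median of neutral control wells for no effect and mitoxantrone controls for full effect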
# TWEAK-Fn14 inh = inhibitors of TWEAK-Fn14 signaling, primary screen, luciferase reporter cells, uHTS. TWEAK-stimulated Fn14 reporter cells, luciferase luminescence, 8 h. inhibition, % at 10 µM. hit rate 2% among 360,000; in the data active = inhibition above about 50%
# TROY NFkB inh = inhibitors of TROY-driven NF-kB signaling, primary screen, Q293 LMP1-TROYcd cells, NF-kB luciferase, uHTS; Q293 LMP1-TROYcd NF-kB luciferase reporter, 4 h; inhibition, % at 10 µM; hit rate 0.98% among 360,000;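 active = compounds whose plate-normalised and pattern-corrected inhibition of the luciferase reporter signal at the single screening dose is 50% or more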
# LMP1 NFkB inh = EBV LMP1-driven NF-kappaB luciferase reporter inhibitors, primary screen, cell-based, luminescence, single point; LMP1-induced NF-kappaB luciferase reporter cells; inhibition, % at 12.5 µM; hit rate 0.69% among 350,000; in the data active = inhibition above about 41%; inconclusive = no clear call, values can overlap the other calls;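 also: 0% = neutral control wells and 100% = reference inhibitor control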
# LGR2 inh = inhibitors of bursicon-induced LGR2 CRE-luciferase signal, primary screen, cell-based, HEK293, CRE-luciferase reporter, bursicon stimulation; Drosophila bursicon receptor LGR2 (rickets); bursicon-stimulated, 4 h; inhibition, % at 9.99 µM; hit rate 0.35% among 380,000; AID 720647, 2013;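 active = drop in luminescence signal, shown as inhibition above about 50% in the replicate tests, limit read from the data, passing the limit was not always enough; inconclusive = probably only some replicates passing the limit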;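 also: agonist challenge used bursicon conditioned medium at about half maximal strength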
# Numbers without * were called inactive; ? = inconclusive; . = not tested or not shown. An excerpt weighted towards active compounds, which were near 3.2% of everything screened.
SMILES,EWS-Fli inh,PAX8 inh HTS,TWEAK-Fn14 inh,TROY NFkB inh,LMP1 NFkB inh,LGR2 inh
CC(=O)Nc1cccc(-c2ccnc3c2CC(C)(C(=O)NCc2ccc(F)c(F)c2)O3)c1 (configuration not stated),58*,16,11,19,.,-22
COCC(=O)N1CCC2(CC1)CN(Cc1cccc(F)c1)[C@H](CO)c1c2c2ccc(OC)cc2n1C,-14,.,.,.,.,6
O=C(C[C@H]1CC[C@@H]2[C@H](COC[C@@H](O)CN2Cc2ccc3c(c2)OCO3)O1)Nc1ccc(-c2ccccc2)cc1,9,52,.,.,.,18
O=C(/C=C/c1ccnc2ccccc12)c1cccs1,22,-135,65*,70*,4,2
Cc1ccc(C(=O)O/N=C(\N)c2nonc2N)cc1,-25,-26,55*,66*,-25,78*
O=C(CCCN1C(=O)/C(=C/c2cccs2)SC1=S)Nc1cccc(O)c1,12,67*,25,21,5,-1
CCOc1ccc(-n2c(-c3ccc(Cl)cc3)c[n+]3c2SCC3)cc1,23,86*,-5,1,9,6
Cc1ccccc1C(=O)Oc1cccc(Nc2ncnc3ccccc23)c1,.,.,53*,51*,5,.
Cc1ccc(-c2ccc3c(c2)O[C@H](CN(C)Cc2ccncc2)[C@H](C)CN([C@@H](C)CO)S3(=O)=O)cc1,-4,.,.,.,.,-12
Cc1nn(-c2ccccc2)c(Cl)c1CN(C(=O)CCl)c1cccc2ccccc12,38,111*,77*,1,-4,35
CCCC(=O)N1C[C@H]2[C@@H](c3ccccc31)[C@H](CO)N2C(=O)Nc1ccccc1,1,15,.,.,.,1
O=C(Cc1cccs1)NCC1CCCO1 (configuration not stated),29,.,51*,8,-4,1
CCC(=O)N1[C@@H](C#N)[C@@H](c2ccccc2-c2ccccc2)[C@@H]1CO,-22,.,.,.,.,-3
O=C1[C@@H]2[C@H](C(=O)N1C[C@@H](COCc1ccccc1)Oc1cccc3c1S(=O)(=O)N(CCc1ccc(F)cc1)C[C@H](COCc1ccccc1)O3)[C@@H]1C=C[C@H]2C1,11,26,.,.,.,7
CCOC(=O)CSc1nc2cc3c(cc2cc1C#N)OCO3,.,.,-6,-60,-16,.
CO[C@@H](CN(C)Cc1ccc2c(c1)OCO2)[C@H](C)CN(C(=O)Nc1ccc(F)cc1)[C@@H](C)CO,-8,.,.,.,.,6
OCCN(CCO)CC(O)COc1ccc(C23CC4CC(CC(C4)C2)C3)cc1 (configuration not stated),.,43,77*,47,42*,-7
C[C@H]1CN([C@@H](C)CO)C(=O)Cc2cc(NC(=O)Cn3cnnn3)ccc2O[C@@H]1CN(C)S(=O)(=O)c1cccs1,-4,-1,.,.,.,-13
C[C@H](CO)N1C[C@H](C)[C@@H](CN(C)C)Oc2ccc(NS(=O)(=O)c3ccc(F)cc3)cc2CC1=O,0,5,.,.,.,-10
CCOC(=O)/C(=C/C=C1\Sc2cc(C)c(C)cc2N1CC)C(C)=O,3,17,8,4,2,21
O=C(NCC1COc2ccccc2O1)c1cc2ccccc2o1 (configuration not stated),.,.,81*,.,-18,.
Cc1ccccc1Nc1nc(N)nc(CCl)n1,61*,102*,11,7,1,.
O=C(CC1CS(=O)(=O)CC1CC(=O)Nc1ccc2c(c1)OCCO2)Nc1ccc2c(c1)OCCO2 (configuration not stated),0,-83,91*,-2,30,?
COc1ccc(CN2C(=O)C(C)=C(C)C2OC)cc1 (configuration not stated),-4,-11,90*,-2,-7,-3
C[C@H](CO)N1C[C@H](C)[C@@H](CN(C)C(=O)c2cnccn2)Oc2ncc(-c3cccc(C#N)c3)cc2C1=O,-5,-20,.,.,.,2
SMILES,EWS-Fli inh,PAX8 inh HTS,TWEAK-Fn14 inh,TROY NFkB inh,LMP1 NFkB inh,LGR2 inh
O=C(CSc1ccc(-c2ccco2)nn1)NCc1ccc(Cl)cc1,4,-7,-1,-7,-10,32
Cc1ccc(-n2nc(C)c(NC(=O)CCl)c2C)cc1C,.,112*,-14,-25,-10,-30
CCc1ccc(C(C(=O)NC2CCCC2)N(C(=O)/C=C/C(=O)Nc2cc(C)on2)c2ccccc2C)cc1 (configuration not stated),.,5,56*,27,7,7
CN(C)CC(=O)N1CCCCN2[C@@H](CO)[C@H](c3ccc(/C=C/c4ccccc4)cc3)[C@@H]2C1,23,67*,.,.,.,1
C[C@H](O)C#Cc1ccc([C@H]2[C@@H](CO)N3CCCCN(C(=O)Nc4ccccc4)C[C@H]23)cc1,-4,7,.,.,.,-17
COc1ccc(C(=O)Cn2c(=N)n(C)c3ccccc32)cc1,-101,-121,-56,-45,-38,.
COc1ccc(/C=N/NC(=O)c2nnn(-c3nonc3N)c2-c2cccs2)cc1OC,.,-11,9,-2,2,-3
CCN1/C(=C/c2sc(-c3ccccc3C)c[n+]2C)Sc2ccccc21,65*,98*,63*,47,23,29
COc1c(C=O)c2c(c(OC)c1OC)-c1ccc(OC)c(=O)cc1C(NC(C)=O)CC2 (configuration not stated),42,87*,11,18,-15,-25
Cc1ccc(O)c(C(=O)C=Cc2ccccc2)c1,-18,.,54*,-24,5,-27
COc1ccc(C(=O)O/N=C(\N)c2ccc(OC)c(OC)c2)c(OC)c1,.,.,-6,-41,-13,.
C[C@H]1CN([C@@H](C)CO)C(=O)c2cc(NC(=O)Cn3cnnn3)ccc2O[C@H]1CN(C)C,0,-2,.,.,.,-13
O=c1nc(N/N=C/C=C/c2ccccc2)cn[nH]1,22,-33,70*,41,47*,67*
COc1ccccc1C=CC(=O)C=Cc1ccccc1OC,39,17,80*,-36,66*,-19
COc1ccccc1-c1cnc2c(c1)C(=O)N([C@H](C)CO)C[C@@H](C)[C@H](CN(C)C(=O)c1cccnc1)O2,2,-6,.,.,.,7
O=C(Nc1ccc(F)cc1)N1CCCCN2[C@@H](CO)[C@@H](c3ccc(C#Cc4ccccn4)cc3)[C@@H]2C1,5,9,.,.,.,0
N#Cc1cnn2cc(-c3ncc(C(F)(F)F)cc3Cl)cnc12,.,.,-10,-69,-5,.
